Results from PubChem BioAssay (NCI).
Values joined by “and” are separate entries in the source; they are usually repeats but may differ in a detail not shown here. Equal values may be shown once. Compounds without any hit were thinned out: in the full panel of roughly 79,000, 15% have a hit. Some structures have more than one record in an assay (separate samples or runs), and their calls can disagree. Active and inactive are the calls of the source. Rule as the data show it: active = growth inhibition above about 70%; inactive = the rest.

Assays:
[1] = NCI Yeast Anticancer Drug Screen. Data for the rad52 strain (AID 147);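 also: 0% = growth of vehicle-treated control cultures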; conditions: S. cerevisiae rad52 mutant growth inhibition, stronger effect = higher value
Procedure, shortened: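 Screen used a yeast mutant impaired in DNA repair. After compound exposure, growth was measured. Values reflect inhibition compared with vehicle-treated cells.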

[2] = NCI Yeast Anticancer Drug Screen. Data for the wt1 strain (AID 149);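 also: 0% = growth of vehicle-treated wt1 cultures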; conditions: S. cerevisiae wt1 strain (SPY 50644) growth inhibition, stronger effect = higher value
Procedure, shortened: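 Compounds are added to wt1 yeast cultures. Growth is then measured. Inhibition is expressed relative to vehicle-treated controls.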

[3] = NCI Yeast Anticancer Drug Screen. Data for the rad50EPP+ strain (AID 151);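 also: 0% = growth of vehicle-treated control cultures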; conditions: S. cerevisiae rad50 mutant strain, stronger effect = higher value
Procedure, shortened: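 Exposing the rad50EPP+ strain to each compound, growth was compared with vehicle-only cultures to give inhibition.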

[4] = NCI Yeast Anticancer Drug Screen. Data for the mgt1 strain (AID 153); conditions: S. cerevisiae mgt1 mutant growth inhibition, stronger effect = higher value
Procedure, shortened: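 Genetically defined yeast (mgt1) treated with compound; inhibition of growth expressed against vehicle-treated controls.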

[5] = NCI Yeast Anticancer Drug Screen. Data for the rad50 strain (AID 155);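 also: 0% = growth of vehicle-only cultures of the same strain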; conditions: S. cerevisiae rad50 strain growth inhibition, stronger effect = higher value
Procedure, shortened: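 Inhibition values express reduced yeast growth in compound-treated cultures relative to vehicle-treated controls.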

[6] = NCI Yeast Anticancer Drug Screen. Data for the mec2-1 strain (AID 157); conditions: S. cerevisiae mec2-1 strain, stronger effect = higher value
Procedure, shortened: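 Readout is yeast growth inhibition, normalised to vehicle-treated controls, in the mec2-1 strain exposed to compound.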

[7] = NCI Yeast Anticancer Drug Screen. Data for the rad14 strain (AID 159);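 also: 0% = growth of vehicle-treated control cultures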; conditions: S. cerevisiae rad14 strain growth inhibition, stronger effect = higher value
Procedure, shortened: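 A mutant yeast strain defective in DNA damage repair is treated with compound; inhibition of its growth is scored against untreated, vehicle-exposed cultures.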

[8] = NCI Yeast Anticancer Drug Screen. Data for the sgs1 mgt1 strain (AID 161);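 also: 0% = growth of cultures given vehicle only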; conditions: S. cerevisiae sgs1 mgt1 strain, stronger effect = higher value
Procedure, shortened: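 Growth of a repair-deficient yeast mutant was monitored after compound treatment and expressed as inhibition relative to vehicle-treated cultures.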

[9] = NCI Yeast Anticancer Drug Screen. Data for the CLN2oe strain (AID 163);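 also: 0% = growth of vehicle-only control cultures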; conditions: S. cerevisiae CLN2oe strain, stronger effect = higher value
Procedure, shortened: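 Values reflect how much compound exposure reduced yeast growth, referenced to vehicle-exposed cells. Assay organism is a strain with a defined genetic change affecting cell-cycle control.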

[10] = NCI Yeast Anticancer Drug Screen. Data for the cln2 rad14 strain (AID 165);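 also: 0% = growth equal to vehicle treated cultures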; conditions: S. cerevisiae cln2 rad14 strain, stronger effect = higher value
Procedure, shortened: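 Relative to vehicle controls, growth inhibition of compound-treated cln2 rad14 yeast was recorded.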

[11] = NCI Yeast Anticancer Drug Screen. Data for the bub3 strain (AID 167); conditions: S. cerevisiae bub3 mutant strain, stronger effect = higher value
Procedure, shortened: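 Steps: expose the mutant yeast strain to compound; grow alongside vehicle-treated cultures; measure growth; express inhibition against the vehicle cultures.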

[12] = NCI Yeast Anticancer Drug Screen. Data for the wt2 strain (AID 169);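 also: 0% = growth of vehicle-treated yeast cultures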; conditions: S. cerevisiae wt2 strain growth inhibition, stronger effect = higher value
Procedure, shortened: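 Values express reduction in yeast growth under compound treatment, referenced to vehicle-treated cells.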

[13] = NCI Yeast Anticancer Drug Screen. Data for the mlh1 strain (AID 171);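 also: 0% = growth of vehicle-treated control cultures of the same strain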; conditions: S. cerevisiae mlh1 strain growth inhibition, stronger effect = higher value
Procedure, shortened: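 Steps: expose the defined-mutant yeast strain to compound; expose a parallel culture to vehicle; measure growth; express compound effect as inhibition relative to the vehicle culture.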

[14] = NCI Yeast Anticancer Drug Screen. Data for the sgs1 strain (AID 173);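 also: 0% = growth of vehicle-only control cultures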; conditions: S. cerevisiae sgs1 mutant, stronger effect = higher value
Procedure, shortened: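 Treat defined-mutant yeast with compound; measure growth; calculate inhibition relative to vehicle-treated cells.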

[15] = NCI Yeast Anticancer Drug Screen. Data for the mlh1 rad18 strain (AID 175); conditions: S. cerevisiae mlh1 rad18 strain growth inhibition, stronger effect = higher value
Procedure, shortened: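 Test agents were incubated with a yeast strain of defined genotype (DNA damage repair defect). Inhibition of growth was derived by comparison with vehicle-exposed cultures.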

[16] = NCI Yeast Anticancer Drug Screen. Data for the rad18 strain (AID 177); conditions: S. cerevisiae rad18 mutant growth inhibition, stronger effect = higher value
Procedure, shortened: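 A genetically defined yeast mutant impaired in DNA damage repair was treated with test compounds, then its growth was measured against cultures receiving vehicle alone.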

[17] = at 5.0 µM (retest, dose inferred, filed as 0.5)
[18] = at 50.0 µM (retest, dose inferred, filed as 5.0)

Measured: growth inhibition

C/C(=N\O)c1ccc2ccc3ccccc3c2c1
75% (active) and 64% (inactive): [15]; [18]
active: [1]; at 33.0 µM 95% | [1]; at 100.0 µM 95% | [2]; at 100.0 µM 93% | [3]; at 11.0 µM 74% | [3]; at 33.0 µM 90% | [3]; at 100.0 µM 94% | [4]; at 100.0 µM 94% | [5]; at 33.0 µM 95% | [5]; at 50.0 µM 96.3% and 78.3% | [5]; at 100.0 µM 97% | [6]; at 100.0 µM 94% | [7]; at 100.0 µM 94% | [8]; at 50.0 µM 93.1% and 80.3% | [9]; at 100.0 µM 87% | [11]; at 33.0 µM 78% | [11]; [18] 72% | [11]; at 100.0 µM 94% | [12]; at 100.0 µM 92% | [13]; at 100.0 µM 90% | [14]; at 33.0 µM 80% | [14]; at 100.0 µM 95% | [15]; at 50.0 µM 96.2% and 82.8% | [16]; at 33.0 µM 92% | [16]; at 100.0 µM 94%
85% (active) and 65% (inactive): [5]; [18]
93.7% (active) and 7.85% (inactive): [6]; at 50.0 µM
77.6% (active) and 30.2% (inactive): [10]; at 50.0 µM
inactive: [1]; at 1.2 µM -2% | [1]; at 3.7 µM 11% | [1]; at 11.0 µM 49% | [2]; at 1.2 µM -4% | [2]; at 3.7 µM -5% | [2]; at 11.0 µM -9% | [2]; at 33.0 µM 7% | [3]; at 1.2 µM 12% | [3]; at 3.7 µM 35% | [4]; at 1.2 µM 1% | [4]; at 3.7 µM 0% | [4]; at 11.0 µM 2% | [4]; at 33.0 µM 37% | [5]; at 1.2 µM 4% | [5]; at 3.7 µM 12% | [5]; [17] -142% and 7% | [5]; at 11.0 µM 68% | [6]; at 1.2 µM 0% | [6]; at 3.7 µM 1% | [6]; [17] -43% and -1% | [6]; at 11.0 µM 15% | [6]; at 33.0 µM 30% | [6]; [18] -2% and 31% | [7]; at 1.2 µM 2% | [7]; at 3.7 µM 12% | [7]; at 11.0 µM 22% | [7]; at 33.0 µM 41% | [8]; [17] -60% and 0% | [8]; [18] 53% and 65% | [9]; at 1.2 µM -1% | [9]; at 3.7 µM 2% | [9]; at 11.0 µM 6% | [9]; at 33.0 µM 28% | [10]; [17] -49% and -8% | [10]; [18] 12% and 31% | [11]; at 1.2 µM 4% | [11]; at 3.7 µM 3% | [11]; [17] -50% and 1% | [11]; at 11.0 µM 29% | [12]; at 1.2 µM -1% | [12]; at 3.7 µM -1% | [12]; at 11.0 µM 0% | [12]; at 33.0 µM 35% | [13]; at 1.2 µM 3% | [13]; at 3.7 µM -3% | [13]; at 11.0 µM 7% | [13]; at 33.0 µM 61% | [14]; at 1.2 µM -2% | [14]; at 3.7 µM -3% | [14]; at 11.0 µM 33% | [15]; [17] -113% and 3% | [16]; at 1.2 µM 5% | [16]; at 3.7 µM 13% | [16]; at 11.0 µM 52%
94.5% (active) and 56.8% (inactive): [11]; at 50.0 µM

C/C(=N\NC(N)=O)C(CN1CCOCC1)C(c1ccccc1)c1c(O)c2ccccc2oc1=O (stereo unspecified)
active: [5]; [17] 89% | [5]; [18] 89% | [5]; at 50.0 µM 70.2% | [8]; [17] 89% | [8]; [18] 89% | [8]; at 50.0 µM 78.2%
inactive: [1]; at 1.2 µM 1% | [1]; at 3.7 µM 2% | [1]; at 11.0 µM 0% | [1]; at 33.0 µM 1% | [1]; at 100.0 µM -1% | [2]; at 1.2 µM 6% | [2]; at 3.7 µM 1% | [2]; at 11.0 µM 1% | [2]; at 33.0 µM 0% | [2]; at 100.0 µM -1% | [3]; at 1.2 µM -2% | [3]; at 3.7 µM 4% | [3]; at 11.0 µM 1% | [3]; at 33.0 µM -1% | [3]; at 100.0 µM -10% | [4]; at 1.2 µM -2% | [4]; at 3.7 µM 2% | [4]; at 11.0 µM -3% | [4]; at 33.0 µM 0% | [4]; at 100.0 µM -24% | [5]; at 1.2 µM -1% | [5]; at 3.7 µM 6% | [5]; at 11.0 µM 9% | [5]; at 33.0 µM 5% | [5]; at 100.0 µM -6% | [6]; at 1.2 µM 4% | [6]; at 3.7 µM 6% | [6]; [17] 13% | [6]; at 11.0 µM 6% | [6]; at 33.0 µM 7% | [6]; [18] 13% | [6]; at 50.0 µM 53.6% | [6]; at 100.0 µM 4% | [7]; at 1.2 µM 7% | [7]; at 3.7 µM 8% | [7]; at 11.0 µM 2% | [7]; at 33.0 µM 2% | [7]; at 100.0 µM 3% | [9]; at 1.2 µM 4% | [9]; at 3.7 µM 3% | [9]; at 11.0 µM 4% | [9]; at 33.0 µM 4% | [9]; at 100.0 µM -2% | [10]; [17] -7% | [10]; [18] -7% | [10]; at 50.0 µM 59.9% | [11]; at 1.2 µM 4% | [11]; at 3.7 µM 1% | [11]; [17] -7% | [11]; at 11.0 µM 2% | [11]; at 33.0 µM 5% | [11]; [18] -7% | [11]; at 50.0 µM 68% | [11]; at 100.0 µM 1% | [12]; at 1.2 µM 2% | [12]; at 3.7 µM 0% | [12]; at 11.0 µM 0% | [12]; at 33.0 µM -2% | [12]; at 100.0 µM -4% | [13]; at 1.2 µM -2% | [13]; at 3.7 µM 1% | [13]; at 11.0 µM 0% | [13]; at 33.0 µM -3% | [13]; at 100.0 µM 1% | [14]; at 1.2 µM -2% | [14]; at 3.7 µM 3% | [14]; at 11.0 µM 1% | [14]; at 33.0 µM -1% | [14]; at 100.0 µM -5% | [15]; [17] 40% | [15]; [18] 40% | [15]; at 50.0 µM 63.2% | [16]; at 1.2 µM 2% | [16]; at 3.7 µM 0% | [16]; at 11.0 µM 6% | [16]; at 33.0 µM 1% | [16]; at 100.0 µM -7%
